# Publication PMC4552634, “A New Set of Chemical Starting Points with Plasmodium falciparum Transmission-Blocking Potential for Antimalarial Drug Discovery” (PLoS ONE, 2015)
# Where two headings read alike, the source gives them in different places. About 3,200 (25%) of roughly 13,000 compounds showed an effect of 50% or more. The list shows a part of the results.
# System: P. falciparum stage V gametocytes
# Parameters: BacTiter-Glo ATP luminescence viability of purified stage V gametocytes in 384-well plates, per cent inhibition versus DMSO
# Details: 48 h, 5 µM, inhibitor
Compound,% Inhibition [%],% Inhibition (% Inhibition) [%]
N#Cc1cccc(CN2CCCN(Cc3ccc(C(=O)Nc4ccc(Cl)cc4)cc3)CC2)c1 [TCMDC-136403],58.71,–
Clc1ccc(OC2CCC(Cn3ccnc3)(c3ccc(Cl)cc3Cl)CC2)c(Cl)c1 (stereo not drawn) [TCMDC-132089],67.21,–
Cc1nnc2c(NC(=O)/C=C/c3ccc(OC(F)(F)F)cc3)cc3cc(Cl)ccc3n12 [TCMDC-135918],-12.77,–
O=C(c1ccc(OCCn2ccnc2)cc1)N1CCC(c2ccc(Br)cc2)C1 (stereo not drawn) [TCMDC-134837],38.05,–
COc1cc2nc(Nc3ccc(C)cc3)nc(Nc3ccc(C)cc3)c2cc1OC.Cl [TCMDC-138540],91.22,–
CC(C)CNC(=O)c1cncc(-c2ccc(CNC3Cc4ccccc4C3)cc2)c1 [TCMDC-134241],-1.576,–
N#Cc1ccc(NC(=O)c2ccc(Cc3ccc4c(c3)CCN(C3CCC3)CC4)cn2)cc1 [TCMDC-136453],22.22,–
CC(C)(C)c1ccc(NC(=O)c2cccc(CN3CCCN(Cc4cccc(Cl)c4)CC3)c2)cc1 [TCMDC-135982],-61.3,–
Cc1cccc(C(=O)Nc2ccnc(N3CCC(N(C)Cc4cccc(O)c4)CC3)c2)c1 [TCMDC-134963],14.15,–
C/C=C1\CN2CC[C@H]1C[C@H]2[C@H](O)c1ccnc2ccc(O)cc12 [TCMDC-138272],3.79,–
Cc1nc(N)nc(N)c1OCc1cccc2c1ccc1ccccc12 [TCMDC-131344],22.54,–
S=c1nc(-c2ccccc2)n2ccsc2n1 [TCMDC-123905],9.815,–
COc1ccc(C(=O)N2CCC3(CC2)C(=O)N(CC(=O)NCC2CCCCC2)CN3c2ccccc2)c(OC)c1 [TCMDC-125170],-47.66,–
Fc1ccc(Nc2ccnc3cc(I)ccc23)c(Cl)c1 [TCMDC-138387],14.07,–
CCn1c(/C=C/c2cc(Br)ccc2O)nc2ccccc2c1=O [TCMDC-124092],7.095,–
O=C(Nc1cccc(CN2CCCN(Cc3ccc(O)cc3)CC2)c1)c1ccc(Cl)c(Cl)c1 [TCMDC-141834],-18.14,–
O=C(NCCc1ccccc1)N(Cc1cccc(-c2ccc(CNCc3ccc4c(c3)OCO4)cc2)c1)C1CCN(Cc2ccccc2)CC1 [TCMDC-140619],40.48,–
O=C(Nc1ccc(Cn2ncc(N3CCNCC3)c(Cl)c2=O)cc1)Nc1ccc(-c2ccccc2)cc1 [TCMDC-141922],-25.28,–
CCNc1cc(C)nc(Nc2ccc(F)cc2)n1 [TCMDC-134008],39.4,–
Cc1cc(C)cc(OCC(O)CN(Cc2cc(Cl)cc(Cl)c2)C(=O)Nc2ccc(Cl)cc2)c1 (stereo not drawn) [TCMDC-141475],25.73,–
CC(=O)Oc1ccc(C(=O)Oc2ccccc2C#CC#N)cc1OC(C)=O [TCMDC-138111],22.32,–
Cc1ccc2nc3c(cc(C(=O)NCc4ccccc4)c(=N)n3CCCn3ccnc3)c(=O)n2c1 [TCMDC-124377],6.883,–
Cc1cnc2ccc(NS(=O)(=O)c3ccc4c(Cl)cccc4c3)cc2c1N1CCNCC1 [TCMDC-139558],37.46,–

Compound,% Inhibition [%],% Inhibition (% Inhibition) [%]
COc1ccc2nc(-c3ccc(C(=O)NCCCN4CCN(c5cc(Cl)ccc5OC)CC4)cc3)[nH]c2c1 [TCMDC-140024],-1.879,–
Cl.c1ccc2c(NCCOCCNc3c4ccccc4nc4ccccc34)c3ccccc3nc2c1 [TCMDC-124265],121.8,–
CCOc1cc(N)c2nc3ccc([N+](=O)[O-])cc3cc2c1 [TCMDC-138134],64.78,–
CCc1c(CCNCCCCCCNCCc2ccccc2)ccc(OC)c1OC [TCMDC-132063],92.32,–
CC1(C)N=C(N)N=C(N)N1OCCCOc1ccccc1Cl [TCMDC-131739],-0.9938,–
O=C(/C=C/c1ccc(Cl)c(Cl)c1)NCCCCCN1CCC(C(=O)Nc2ccc(F)c(Cl)c2)CC1 [TCMDC-136112],0.5724,–
COc1ccc(NC(=O)Nc2nc(-c3ccc(Cl)c(C)c3)cs2)cc1N1CCN(C)CC1 [TCMDC-139155],8.522,–
CN1CCN(c2ccc3nc(-c4ccc5nc(-c6ccc(O)cc6)[nH]c5c4)[nH]c3c2)CC1 [TCMDC-125507],11.14,–
COc1ccc(O)c(C(=O)c2cc(C(=O)NCCc3ccccc3)c(=O)n(CCc3ccccc3)c2)c1 [TCMDC-125435],-12.88,–
O=C(CCc1ccc(Cl)cc1Cl)NC1CCC(CN2CCC(c3c[nH]c4ccccc34)CC2)CC1 (stereo not drawn) [TCMDC-140296],–,-15.31
O=C(Nc1cccc(CN2CCCN(Cc3cccc(O)c3)CC2)c1)c1ccc(-c2ccccc2)cc1 [TCMDC-141848],31.74,–
CCCCOc1ccc(-c2nc3ccccc3[nH]2)cc1 [TCMDC-123930],57.83,–
Nc1c2c(nc3ccc(NC(=O)CCCc4ccccc4)cc13)CCCC2 [TCMDC-139057],98.45,–
Nc1cccc(-c2ccc3ccnc(N)c3c2)c1 [TCMDC-136762],21.07,–
CN(C)c1ccc(C2(c3ccccc3)N=C(N)N(CCCc3ccccc3)C2=O)cc1 (stereo not drawn) [TCMDC-136715],-12.92,–
Cn1ccc2c3c(N)nc(N)nc3ccc21 [TCMDC-139863],5.526,–
CCNc1cc(C(=O)N[C@@H](Cc2ccccc2)[C@H](O)CNC(C)(C)CC(C)(C)C)c(F)c(N2CCCCS2(=O)=O)c1 [TCMDC-135166],-2.474,–
Cc1cccc2nc(-c3ccc(-c4ccc(CNCCc5ccncc5)cc4)cc3)[nH]c12.O=C(O)C(F)(F)F [TCMDC-132855],4.84,–
C=C[C@H]1CN(CCCCCCC)CC[C@H]1CCNc1ccnc2ccc(OC)cc12 [TCMDC-139204],104.6,–
CC(C)CNCc1cccc(-c2ccc(CN(CCCN3CCN(C)CC3)C(=O)/C=C/c3ccccc3)cc2)c1 [TCMDC-140545],109.3,–
CNCCNCc1ccc(-c2ccc(-c3nc4ccc(C(F)(F)F)cc4[nH]3)s2)cc1 [TCMDC-132838],66.7,–
CC(=O)Nc1ccc(OCCCN(Cc2ccccc2C(F)(F)F)c2ccc(C(F)(F)F)c(C#N)c2)c(Cl)c1 [TCMDC-132785],61.05,–
COC(=O)c1ccc(-c2ccc(C(=O)NCC3CCN(c4nc(N)c5cc(OC)c(OC)cc5n4)CC3)cc2)cc1 [TCMDC-138721],127,–

Compound,% Inhibition [%],% Inhibition (% Inhibition) [%]
CCNc1cc(C(=O)N[C@@H](Cc2ccccc2)[C@H](O)CN[C@@H]2CCc3ccccc32)cc(N2CCCCS2(=O)=O)c1 [TCMDC-134706],14.74,–
O=C(CCc1ccc(Cl)cc1Cl)NC1CCC(CN2CCC(c3c[nH]c4ccccc34)CC2)CC1 (stereo not drawn) [TCMDC-140262],–,-48.76
Cc1ccc(C(=O)Nc2ccc(Nc3ccnc4cc(-c5ccncc5)ccc34)cc2O)cc1 [TCMDC-138294],-17.41,–
Cc1cc(OCCCN2CCCCC2)ccc1NC(=O)COc1ccc(Cl)cc1C(=O)c1cc(Cl)cc(C#N)c1 [TCMDC-134725],48.49,–
CN1CCN(Cc2c(O)ccc3c(=O)c(Oc4ccc(C(C)(C)C)cc4)c(C(F)(F)F)oc23)CC1 [TCMDC-125699],17.84,–
O=C(c1cccc(-c2cccc(-c3nc4ccccc4[nH]3)c2)c1)N1CCCCC1CN1CCC(O)C1 (stereo not drawn) [TCMDC-132311],-3.438,–
COc1cc(Cl)c(C)cc1-n1cc(C(=O)c2cc(Br)ccc2O)cc(C#N)c1=O [TCMDC-123630],-51.04,–
CC(C)CC(C)NC(=O)C1Cc2c([nH]c3cc(Cl)ccc23)C2(CCN(CCc3ccccc3)CC2)N1 (stereo not drawn) [TCMDC-141298],48.04,–
CN1CCN(c2ccnc3ccc(NC(=O)Nc4cccc5c(C#N)cccc45)cc23)CC1 [TCMDC-139344],-1.771,–
OC(CNC1CCCCC1)Cn1c2ccc(I)cc2c2cc(I)ccc21 (stereo not drawn) [TCMDC-124074],101.6,–
CCCCCCCCOc1ccc(N2C(N)=NC(N)=NC2(C)C)cc1 [TCMDC-137707],-8.138,–
CCC(CC)(Cc1ccccc1)NC(=O)[C@H](CC1CCCCC1)Nc1ccc(C#N)c2ccccc12 [TCMDC-136634],-0.7992,–
CC(C)(C)c1nn(-c2ccccc2)c2[nH]c(=O)c(CNC3CCCC3)cc12 [TCMDC-136483],5.874,–
CCCCCCOc1ccc(C(=O)NCCC2CCN(CCCCCNC(=O)C=Cc3ccc(Cl)c(Cl)c3)CC2)cc1 [TCMDC-139569],13.58,–
Cc1cccc2c(C(=O)NC3CCN(Cc4ccccc4)CC3)cc(-c3cccnc3)nc12 [TCMDC-124900],15.64,–
O=S(=O)(NCCN1CCCC1)c1ccc(-c2cccc(CNCc3ccc(F)cc3)c2)s1 [TCMDC-132273],98.81,–
CN(C)c1ccc(-c2csc(C(=O)NC3CCN(Cc4ccc(C(C)(C)C)cc4)C3)c2)cc1 (stereo not drawn) [TCMDC-134476],63.77,–
CC(=O)OC[C@H]1O[C@@H](C#Cc2ccccc2)[C@H](OC(C)=O)[C@@H](OC(C)=O)[C@@H]1OC(C)=O [TCMDC-131801],35.52,–
Cc1ccc(-c2nc(NC(=O)Nc3ccc(C(F)(F)F)cc3)sc2C)cc1Cl [TCMDC-125584],10.27,–
CCN(CCS(C)(=O)=O)Cc1ccc(-c2ccc3ncnc(Nc4ccc(OCc5cccc(F)c5)c(Cl)c4)c3c2)o1 [TCMDC-138533],-31.95,–
COc1ccc(S(=O)(=O)NCC2CCCN(CCCCCNC(=O)/C=C/c3ccc(Cl)c(Cl)c3)C2)cc1 (stereo not drawn) [TCMDC-139595],95.6,–
CCc1nonc1NC(=O)c1oc2c(C)c(C)ccc2c1C [TCMDC-123827],4.304,–
CCC(=O)c1ccc(-c2ccc(=O)n(CC(=O)N(CCN(CC)CC)Cc3ccc(-c4ccc(C(F)(F)F)cc4)cc3)n2)cc1 [TCMDC-141574],82.08,–
